ClpP mod – qHTS Assay for Activators of ClpP; purified B. subtilis ClpP, FRET peptide cleavage, 20 min; Potency, µM (top dose mostly 57.5 µM); actives 1.9% (n = 340,000); AID 651965, 2013; active means well fitted falling curve with a large enough effect; inconclusive means small, poorly fitted or top-dose-only effect; inactive means no such curve, though single readings can be large or run the other way; further: the source files actives as falling curves though it sought activators and does not explain the sign; nearly all actives have a fitted effect of over 65% in size
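Purified B. subtilis ClpP, 10 microg/mL final in Tris/HCl pH8 with KCl, BSA, glycerol and Tween-20, cleaved an Abz/nitrotyrosine-quenched decapeptide. Fluorescence (ex 320, em 430) was read at 0 and 20 min at room temperature. Delta was normalized to 5.8 microM ADEP and DMSO/no-enzyme controls.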
PTAP TSG101 blk – blocks PTAP/TSG101 interaction to inhibit HIV-1 budding; Q99816; AID 493005; Potency, µM (titrated, usually from 115 µM), most hits filed as inhibitors; Fluorescence polarization, FITC-PTAP peptide / Tsg101 binding; 340,000 tested, under 10 active; active means well fitted inhibition curve with a large enough effect in the main read-out, with a control signal flat, not every such curve was filed as active; inconclusive means small, poorly fitted or top-dose-only effect, or effect the other way, or a change in a side signal; inactive means no such curve, though single readings can be large or run the other way
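Fluorescence polarization binding of Tsg101 binding domain (10 uM final) to FITC-labeled PTAP peptide (50 nM final) in HEPES pH 7.5 buffer with NaCl, Tween 20, EDTA, TCEP. Compounds added before peptide; binding 20 min at RT.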
12-LOX inh – blocks human arachidonate 12S-lipoxygenase. P18054. purified 12hLO, xylenol orange hydroperoxide absorbance. Potency, µM (top dose mostly 108 µM), usual class: inhibitors. actives 1.1% (n = 580,000). AID 1671190
Target sequence (P18054 whole entry, looked up): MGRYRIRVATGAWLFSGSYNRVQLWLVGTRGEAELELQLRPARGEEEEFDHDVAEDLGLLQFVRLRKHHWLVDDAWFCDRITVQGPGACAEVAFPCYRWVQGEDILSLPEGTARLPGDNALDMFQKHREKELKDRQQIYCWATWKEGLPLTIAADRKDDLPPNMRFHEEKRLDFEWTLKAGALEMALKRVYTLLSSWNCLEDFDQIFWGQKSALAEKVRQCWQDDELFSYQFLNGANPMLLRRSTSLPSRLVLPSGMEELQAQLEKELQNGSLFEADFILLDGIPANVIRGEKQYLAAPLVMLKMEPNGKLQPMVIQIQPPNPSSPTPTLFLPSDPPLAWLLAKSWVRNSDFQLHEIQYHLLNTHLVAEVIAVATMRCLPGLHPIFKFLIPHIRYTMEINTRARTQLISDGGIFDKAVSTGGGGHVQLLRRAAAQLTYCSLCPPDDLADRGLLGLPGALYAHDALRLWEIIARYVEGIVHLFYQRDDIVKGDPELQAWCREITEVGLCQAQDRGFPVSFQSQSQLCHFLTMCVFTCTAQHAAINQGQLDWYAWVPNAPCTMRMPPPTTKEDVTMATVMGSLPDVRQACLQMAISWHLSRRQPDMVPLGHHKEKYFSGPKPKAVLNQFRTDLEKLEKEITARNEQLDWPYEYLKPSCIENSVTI
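Purified human 12hLO at 150 nM in 25 mM Hepes, 0.01% Triton X-100, pH 7.0, preincubated 15 min at room temperature with compound. Reaction started with 40 uM arachidonic acid, 30 min at room temperature. Hydroperoxide measured by Fe-xylenol orange, 573/405 nm absorbance ratio.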
Rango-impB inh – Rango-importin beta binding inhibition | Rango CFP/YFP FRET sensor + importin beta, 45 min | Potency, µM (series often up to 92.2 µM) | actives 0.031% (n = 340,000) | AID 540263; calls by dose curve; further: nearly all actives have a fitted effect of over 15% in size
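FRET biosensor Rango (snurportin 1 IBB between N-terminal EYFP and C-terminal Cerulean), 50 nM in PBS/1 mM DTT/0.02% Tween-20/0.1% BSA, preincubated 5 min RT with compound; 0.125 microM importin beta added, 45 min RT, CFP/YFP FRET ratio read.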
TDP1 inh – blocks human tyrosyl-DNA phosphodiesterase 1. actives 0.28% (n = 350,000). Q9NUW8. Potency, µM (top dose mostly 130 µM), hits mostly inhibitors. recombinant TDP1, AlphaScreen DNA substrate cleavage; further: nearly all actives have a fitted effect of over 40% in size
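Enzyme-compound mixtures sat 15 min at room temperature, followed by a 5 min reaction with 15 nM final substrate and 10 min with AlphaScreen beads. Recombinant human Tdp1 was used at 1 nM final.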
Rango release inh – inhibitors of RanGTP-induced Rango-importin beta complex dissociation. O95149+P62826. actives 0.071% (n = 340,000). Biochemical FRET Rango-importin beta, RanGTP-induced dissociation. Potency, µM (titrated, usually from 46.1 µM); calls by dose curve; further: nearly all actives have a fitted effect of over 45% in size
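FRET read at 45 min, room temperature: inhibitors block the CFP/YFP signal rise when RanGTP (0.6 uM Ran, 2 mM GTP, 0.2 uM RCC1) frees Rango (0.1 uM) from importin beta (0.25 uM). Pre-read after 5 min compound exposure flags interference.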
Large screens that a line does not name were inactive; ! = a repeat was not active. Rows were chosen to be rich in hits. Some 2.4% of all compounds tested hit in one or more screens of this group. Unless noted, the call rests on the fitted dose curve; in most records, active means well fitted curve in the direction sought with a large enough effect; inconclusive means small, poorly fitted or top-dose-only effect, or another doubt; inactive means no such curve, though single readings can be large; an effect the other way counts as inactive or inconclusive.

CCOc1ccccc1CNC(=O)c1cc(-c2ccc(Cl)s2)nc2ccccc12	ClpP mod 28µM (no result: PTAP TSG101 blk, Rango-impB inh, Rango release inh)
Brc1ccc(C2=CC(c3cccs3)n3ncnc3N2)cc1 (configuration not stated)	ClpP mod 32µM, PTAP TSG101 blk inconclusive, 12-LOX inh 40µM, Rango-impB inh inconclusive, Rango release inh inconclusive
CCOc1cc2c(cc1OCC)C(c1ccc(OC)cc1)N(c1ccc(C(=O)OC)cc1)C(=O)C2 (configuration not stated)	none (no result: ClpP mod, PTAP TSG101 blk, Rango-impB inh, TDP1 inh, Rango release inh)
COc1ccc(C(=S)NCS(=O)(=O)c2ccc(C)cc2)cc1	12-LOX inh 15.8µM
C=C(C)C[C@H]1CC=C[C@H](CC(=C)C)[N+]1(C)C	12-LOX inh 18µM (no result: ClpP mod, PTAP TSG101 blk, Rango-impB inh, TDP1 inh, Rango release inh)
O=C(c1ccccn1)N1CCC(c2cc(-c3ccccc3)n[nH]2)CC1	none (no result: ClpP mod, PTAP TSG101 blk, Rango-impB inh, TDP1 inh, Rango release inh)
CCCNC(=O)c1oc2ccc3c(c2c1C)C(=O)CC(C)(C)O3	ClpP mod 28µM
COc1cc2ncnc(NCc3cc(F)ccc3F)c2cc1OC	none (no result: TDP1 inh)
COCCNC(=S)Nc1ccc(N2CCOCC2)c(S(=O)(=O)Nc2ccc(Cl)cc2)c1	12-LOX inh 5.01µM (no result: PTAP TSG101 blk, Rango-impB inh, TDP1 inh, Rango release inh)
CCc1cc2c3c(c(=O)oc2cc1O)CCCC3	ClpP mod 10µM, Rango-impB inh inconclusive, Rango release inh inconclusive
O=S(=O)(O)c1ccc(O)c2cc(Nc3ccccc3)ccc12	12-LOX inh 32µM, Rango-impB inh inconclusive (no result: ClpP mod, TDP1 inh)
CC1CCCC[C@@]12CCc1cc3c4c(c(=O)oc3cc1O2)CCC4 (some centres not stated)	none (no result: ClpP mod, PTAP TSG101 blk, Rango-impB inh, TDP1 inh, Rango release inh)
CC1CCN(S(=O)(=O)c2ccc3c(c2)C(Cl)(Cl)C(=O)N3)CC1	12-LOX inh 40µM (no result: PTAP TSG101 blk, Rango-impB inh, TDP1 inh, Rango release inh)
CCN(CC)c1ccc(C=Nc2ccc(Nc3ccccc3)cc2)cc1	12-LOX inh 20µM (no result: ClpP mod, PTAP TSG101 blk, Rango-impB inh, TDP1 inh, Rango release inh)
CCC(NC(=O)C1CCC1)c1ccccc1 (configuration not stated)	none
O=S(=O)(O)c1cc(O)c2cc(Nc3ccccc3)ccc2c1	12-LOX inh 35µM (no result: TDP1 inh)
Cc1ccc(C)c(NC(=O)Cn2c(=O)n(Cc3ccco3)c(=O)c3oc4ccccc4c32)c1	ClpP mod 32µM (no result: PTAP TSG101 blk, Rango-impB inh, Rango release inh)
CCc1ccc(C(=O)N2C[C@@H](F)C[C@H]2C(=O)N2CCCCC2)cc1	none (no result: ClpP mod, PTAP TSG101 blk, Rango-impB inh, TDP1 inh, Rango release inh)
COc1cccc(NC(=O)Cn2c(=O)n(-c3ccc(Cl)cc3)c(=O)c3sc4ccccc4c32)c1	ClpP mod 32µM, 12-LOX inh inconclusive (no result: PTAP TSG101 blk, Rango-impB inh, Rango release inh)
Nc1nc2nccc(-c3ccc(Cl)cc3)n2n1	none
CCOC(=O)c1c(NC(=O)Cn2nnc(-c3ccccc3)n2)sc(CC)c1C	12-LOX inh 13µM (no result: ClpP mod, PTAP TSG101 blk, Rango-impB inh, TDP1 inh, Rango release inh)
CCCNC(=O)c1ccc2c(c1)ncn2-c1ccc(OCc2ccccc2)cc1	none (no result: ClpP mod, PTAP TSG101 blk, Rango-impB inh, TDP1 inh, Rango release inh)
CCOc1ccccc1NC(=O)CN1CCCCCC1	ClpP mod inconclusive, TDP1 inh 14µM
Oc1ccc(C2C=C(c3ccc(F)cc3)Nc3ncnn32)cc1 (configuration not stated)	Rango-impB inh inconclusive, Rango release inh inconclusive
CCOc1ccccc1-n1c(SCC(=O)OC)nc2ccccc2c1=O	none (no result: ClpP mod, PTAP TSG101 blk, Rango-impB inh, TDP1 inh, Rango release inh)
CC(C)(C)c1nc2c(C#N)c(-c3ccc(Cl)cc3)ccn2n1	ClpP mod 28µM
COc1ccc(C2(C(=O)N3CCCCCCNC(=O)[C@@H]4CCCC[C@@H]43)CC2)cc1	none (no result: ClpP mod, PTAP TSG101 blk, Rango-impB inh, TDP1 inh, Rango release inh)
CCC(C)Sc1cccc(-c2nc3cc(C)ccn3c2NC2CCCCC2)c1 (configuration not stated)	ClpP mod 14µM!, 12-LOX inh inconclusive, Rango-impB inh inconclusive
O=C1CSc2ccc(S(=O)(=O)NCc3ccccc3Cl)cc2N1	none
Cc1cc(F)ccc1OC1CN(C(=O)c2ccccc2)C1	none (no result: ClpP mod, PTAP TSG101 blk, Rango-impB inh, TDP1 inh, Rango release inh)
C=CCn1c(-n2nc(C)cc2C)nc2c1c(=O)n(C/C=C/C)c(=O)n2C	none (no result: ClpP mod, PTAP TSG101 blk, Rango-impB inh, TDP1 inh, Rango release inh)

Assay outcomes: PubChem BioAssay, National Center for Advancing Translational Sciences (NCATS)
